# Results filed as inconclusive are left out. Where a call stands in place of a potency, no number is given. Active and inactive are the calls of the source. Calls follow the shape of the dose curve; as a rule, active = well fitted cell-killing curve with a large enough effect; inconclusive = small, poorly fitted or top-dose-only effect, or effect the other way; inactive = no such curve, though single readings can be large or run the other way.
# Assay: Quantitative High-Throughput drug screen in 47 multiple myeloma cell lines against the NCATS MIPE library collection: KMS27_JCRB cell viability assay (AID 1918970); also: nearly all actives have a fitted effect of over 30% in size
# Settings: KMS27 myeloma cells, CellTiter-Glo ATP viability, 48 h; viability (% of DMSO): at 45.8 µM (top of the series)
# Source text: PI: Beverly A. Mock Ph.D.
# Laboratory of Cancer Biology and Genetics,
# Center for Cancer Research, National Cancer Institute,
# National Institute of Health, Bethesda, Maryland
# Drug resistance and disease progression are common in multiple myeloma (MM) patients, underscoring the need for new therapeutic combinations. […] We hypothesized that effective combinations would reduce MYC expression and enhance p16 activity. […] These preclinical data identify potentially useful drug combinations for evaluation in drug-resistant MM and reveal potential mechanisms of combined drug sensitivity.
# Described herein is the primary MIPE qHTS used to cherrypick compounds. Validated compounds were then further tested for potential synergistic activiy.
# [1] Peat TJ, Gaikwad SM, Dubois W, Gyabaah-Kessie N, Zhang S, Gorjifard S, Phyo Z, Andres M, Hughitt VK, Simpson RM, Miller MA, Girvin AT, Taylor A, Williams D, D'Antonio N, Zhang Y, Rajagopalan A, Flietner E, Wilson K, Zhang X, Shinn P, Klumpp-Thomas C, McKnight C, Itkin Z, Chen L, Kazandijian D, Zhang J, Michalowski AM, Simmons JK, Keats J, Thomas CJ, Mock BA. Drug combinations identified by high-throughput screening promote cell cycle transition and upregulate Smad pathways in myeloma. […] Epub 2023 Jun 24. PMID: 37356470; PMCID: PMC10408729.
# SEQUENCE No. (e.g., 1, 2, 3, etc.); […] (e.g., Cells, Incubation, Reagent, etc.); VALUE and DESCRIPTION.
# 1; Cells; 5 uL; white, solid bottom 1536-well Greiner assay plate.
# 2; Compounds; 23 nL; Kalypsis pin tool (Wako USA) equipped with a 1536-well pin head to transfer to the assay plates.
# 3; Incubation; 48 hours; 37C incubation.
# 4; Reagent;5uL; CellTiter Glo (Promega).
# 5; Detector; 425V; Luminescence; Viewlux PerkinElmer.
# NOTES (numbers refer to Sequence numbers above)
# 1. The cell-based screening methods employed in this study were like those previously published. Briefly, the corresponding myeloma cell lines were screened in 1,536-well plates with 500 cells, 5-uL per well for inhibition of cell viability (assessed by measuring ATP levels with CellTiterGlo).
# 2. NCATS MIPE 4.0 library of approved and investigational drugs were added using the Kalypsis pin tool. Wells treated with DMSO only for 100% viability and media only wells for 0% viability were used as controls.
# 3. The assay plates were covered and incubated for 48 hours in a 37C, 5% CO2 incubator with controlled humidity.
# 4. After 48 hours, CellTilter-GloTM luminescent substrate mix (Promega) reagent was added to the assay plate and plates we incubated for 5 min at room temperature.
# 5. Signal was measured as median relative luminescence units on a ViewLux (PerkinElmer) multiplate reader.
# [1] Heske CM, Davis MI, Baumgart JT, Wilson K, Gormally MV, Chen L, Zhang X, Ceribelli M, Duveau DY, Guha R, Ferrer M, Arnaldez FI, Ji J, Tran HL, Zhang Y, Mendoza A, Helman LJ, Thomas CJ. Matrix Screen Identifies Synergistic Combination of PARP Inhibitors and Nicotinamide Phosphoribosyltransferase (NAMPT) Inhibitors in Ewing Sarcoma. Clin Cancer Res. 2017 Dec 1;23(23):7301-7311. doi: 10.1158/1078-0432.CCR-17-1121. Epub 2017 Sep 12. PMID: 28899971; PMCID: PMC6636827.
# Potency is read from the fitted curve at half-maximal effect.
row,Compound,Potency
1,C=C[C@@H]1CN2CCC1C[C@@H]2C(O)c1ccnc2ccc(OC)cc12 (stereo not given in full),inactive
2,CC(C)(CO)[C@@H](O)C(=O)NCCC(=O)O,inactive
3,O=C(CO)N1CCC(c2[nH]nc(-c3ccc(Cl)cc3)c2-c2ccncn2)CC1,inactive
4,O=C1Nc2ccc(I)cc2C1=Cc1cc(Br)c(O)c(Br)c1,10500 nM (active)
5,COc1cc([C@@H]2c3cc4c(cc3[C@@H](O[C@@H]3O[C@@H]5CO[C@@H](C)O[C@@H]5[C@H](O)[C@@H]3O)[C@H]3COC(=O)[C@H]23)OCO4)cc(OC)c1O,418 nM (active)
6,CC=C(C(=CC)c1ccc(O)cc1)c1ccc(O)cc1,11800 nM (active)
7,COc1ccc(CCN(C)CCCOc2ccc(S(=O)(=O)c3[nH]c4ccccc4c3C(C)C)cc2)cc1OC,inactive
8,O=C(O)C1=NC(C(=O)O)CC(C=CN2c3cc(O)c(OC4OC(CO)C(O)C(O)C4O)cc3CC2C(=O)O)=C1 (stereo not given),inactive
9,NCC1CCC(C(=O)O)CC1 (stereo not given),inactive
10,O=C1CN2Cc3c(ccc(Cl)c3Cl)N=C2N1,296 nM (active)
11,C=C1[C@H](n2cnc3c(=O)[nH]c(N)nc32)C[C@H](O)[C@H]1CO,5900 nM (active)
12,CC1(C)[C@H]2CC[C@]3(C)[C@@H](C(=O)C=C4[C@@H]5C[C@@](C)(C(=O)O)CC[C@]5(C)CC[C@]43C)[C@@]2(C)CC[C@@H]1O,inactive
13,Cc1nc(NC(=O)N2CCC[C@@H]2C(N)=O)sc1-c1csc(C(C)(C)C)n1,2350 nM (active)
14,CO[C@H]1/C=C\O[C@@]2(C)Oc3c(C)c(O)c4c(O)c(c5c(nc6cc(C)ccn65)c4c3C2=O)NC(=O)C(C)=CC=C[C@H](C)[C@H](O)[C@@H](C)[C@@H](O)[C@@H](C)[C@H](OC(C)=O)[C@H]1C,18700 nM (active)
15,CC(C)C[C@@H](C(=O)N[C@H](C(=O)OC1CCCC1)c1ccccc1)[C@H](O)C(=O)NO,2640 nM (active)
16,CCCC1OC2C[C@@H]3[C@H]4CCC5=CC(=O)C=C[C@]5(C)[C@H]4C(O)C[C@]3(C)[C@]2(C(=O)CO)O1 (stereo not given in full),inactive
17,CC(C)n1c(C=C[C@H](O)C[C@H](O)CC(=O)O)c(-c2ccc(F)cc2)c2ccccc21,3720 nM (active)
18,CN(C)CCN(Cc1ccc(Cl)cc1)c1ccccn1,inactive
19,CSc1cccc(Nc2ncc3cc(-c4c(Cl)cccc4Cl)c(=O)n(C)c3n2)c1,66.2 nM (active)
20,CC(C)C[C@@H](N)[C@H](O)C(=O)N[C@H](C(=O)N[C@H](C(=O)N[C@@H](CC(=O)O)C(=O)O)C(C)C)C(C)C,inactive

row,Compound,Potency
1,OC[C@H]1O[C@@H](O[C@H]2[C@@H](O)[C@@](O)(CO)O[C@@H]2CO)[C@H](O)[C@@H](O)[C@@H]1O,inactive
2,O=C1C(c2c(O)[nH]c3ccccc23)=Nc2ccccc21,inactive
3,COc1cc2ncn(-c3cc(OCc4ccccc4S(C)(=O)=O)c(C#N)s3)c2cc1OC,inactive
4,COc1c(C)cnc(Cn2cnc3c(Cl)nc(N)nc32)c1C,209 nM (active)
5,N#Cc1ccc(Oc2ccc3c(c2)COB3O)cc1,23500 nM (active)
6,CC1CCN(c2cc(N3CCN(C)CC3)ccc2NC(=O)c2cc(C#N)c[nH]2)CC1,inactive
7,Cc1ccc(NC(=O)Nc2cc(C(F)(F)F)ccc2F)cc1Nc1ccc2c(c1)NC(=O)C2=Cc1ccc[nH]1,8330 nM (active)
8,Nc1ncnc2c1ncn2[C@@H]1O[C@H](CO)[C@@H](O)[C@@H]1O,418 nM (active)
9,Cc1ccc(C(=O)N(CCCN)[C@@H](c2oc3cc(Cl)ccc3c(=O)c2Cc2ccccc2)C(C)C)cc1,inactive
10,Cc1ccccc1C(=O)c1ccc(Nc2ccc(Br)cc2N)cc1Cl,6620 nM (active)
11,Cn1cc(-c2ccc3nnc(Sc4ccc5ncccc5c4)n3n2)cn1,inactive
12,CC(C)N(CCCNC(=O)Nc1ccc(C(C)(C)C)cc1)C[C@H]1O[C@@H](n2cc(Br)c3c(N)ncnc32)[C@H](O)[C@H]1O,inactive
13,Cc1nc2c([nH]1)CCN(C(=O)c1ccc(NC(=O)c3ccccc3-c3ccccc3)cc1)c1ccccc1-2,inactive
14,Cn1c(=O)c(-c2c(Cl)cccc2Cl)cc2cnc(Nc3cccc(C(=O)O)c3)nc21,526 nM (active)
15,CCN(CC)CCCCNc1nc2cc(Cl)c(Cl)cc2nc1-c1ccc(-c2cccs2)s1,8330 nM (active)
16,CC(C)(OCc1nn(Cc2ccccc2)c2ccccc12)C(=O)O,inactive
17,CCC(=O)NCC[C@@H]1CCc2ccc3c(c21)CCO3,inactive
18,CN(C)CCN(C)C(=O)c1ccc(NC(=O)Nc2ccc(-c3nc(N4CCOCC4)c4ccn(CC(F)(F)F)c4n3)cc2)cc1,1 nM (active)
19,Nc1ncnc2c1c(-c1cccc(OCc3ccccc3)c1)cn2C1CC(CN2CCC2)C1 (stereo not given),1870 nM (active)
20,Cn1c(=O)c(Oc2ccc(F)cc2F)cc2cnc(NC3CCOCC3)nc21,inactive

# Reference: PubChem BioAssay (NCATS)
